# Test results taken from PubChem BioAssay (NCI).
# The panel holds about 79,000 compounds, 15% with a hit somewhere; the sample as a whole holds those more often. A number with no mark means an inactive call. Calls of active or inactive are those of the source. No stated cut-off is given here; in the data, active means growth inhibition above about 70%; inactive means the rest.
# Assays:
# [1] = NCI Yeast Anticancer Drug Screen. Data for the rad52 strain (AID 147);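 further: 0% = growth of vehicle-treated control cultures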; settings: S. cerevisiae rad52 mutant growth inhibition, hits give high values
# How it was run: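 Measured: yeast growth inhibition. System: strain with a defined DNA damage repair alteration. Reference: vehicle-treated control cultures.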
# [2] = NCI Yeast Anticancer Drug Screen. Data for the wt1 strain (AID 149);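 further: 0% = growth of vehicle-treated wt1 cultures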; settings: S. cerevisiae wt1 strain (SPY 50644) growth inhibition, hits give high values
# How it was run: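 Vehicle-normalised growth inhibition; strain wt1; compound exposure.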
# [3] = NCI Yeast Anticancer Drug Screen. Data for the rad50EPP+ strain (AID 151);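 further: 0% = growth of vehicle-treated control cultures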; settings: S. cerevisiae rad50 mutant strain, hits give high values
# How it was run: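 One strain with a rad50 alteration (rad50EPP+) was compound-treated, its growth then compared to that of vehicle controls.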
# [4] = NCI Yeast Anticancer Drug Screen. Data for the mgt1 strain (AID 153); settings: S. cerevisiae mgt1 mutant growth inhibition, hits give high values
# How it was run: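 After exposure of the mgt1 yeast mutant to compound, growth was measured and reported as inhibition compared with vehicle controls.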
# [5] = NCI Yeast Anticancer Drug Screen. Data for the rad50 strain (AID 155);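 further: 0% = growth of vehicle-only cultures of the same strain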; settings: S. cerevisiae rad50 strain growth inhibition, hits give high values
# How it was run: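 A DNA repair-deficient yeast mutant serves as the test organism; compound-induced growth inhibition is calculated against vehicle-treated cells.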
# [6] = NCI Yeast Anticancer Drug Screen. Data for the mec2-1 strain (AID 157); settings: S. cerevisiae mec2-1 strain, hits give high values
# How it was run: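 Test agents were screened against the mec2-1 yeast strain, with defined DNA repair or cell cycle alteration. Growth was scored as inhibition against vehicle-only controls.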
# [7] = NCI Yeast Anticancer Drug Screen. Data for the rad14 strain (AID 159);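 further: 0% = growth of vehicle-treated control cultures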; settings: S. cerevisiae rad14 strain growth inhibition, hits give high values
# How it was run: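 Vehicle-treated cultures served as the baseline for growth inhibition of a DNA repair-mutant yeast strain exposed to each compound.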
# [8] = NCI Yeast Anticancer Drug Screen. Data for the sgs1 mgt1 strain (AID 161);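 further: 0% = growth of cultures given vehicle only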; settings: S. cerevisiae sgs1 mgt1 strain, hits give high values
# How it was run: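 Genetically altered yeast, compound exposure, growth inhibition relative to vehicle.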
# [9] = NCI Yeast Anticancer Drug Screen. Data for the CLN2oe strain (AID 163);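 further: 0% = growth of vehicle-only control cultures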; settings: S. cerevisiae CLN2oe strain, hits give high values
# How it was run: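 Here, growth inhibition in a cell-cycle-altered yeast strain after compound exposure was quantified against vehicle control growth.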
# [10] = NCI Yeast Anticancer Drug Screen. Data for the cln2 rad14 strain (AID 165);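 further: 0% = growth equal to vehicle treated cultures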; settings: S. cerevisiae cln2 rad14 strain, hits give high values
# How it was run: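 Growth of compound-exposed yeast (cln2 rad14 genotype) measured and expressed as inhibition relative to vehicle.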
# [11] = NCI Yeast Anticancer Drug Screen. Data for the bub3 strain (AID 167); settings: S. cerevisiae bub3 mutant strain, hits give high values
# How it was run: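 Inhibition values come from growth of compound-treated mutant yeast normalised to vehicle-treated controls.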
# [12] = NCI Yeast Anticancer Drug Screen. Data for the wt2 strain (AID 169);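 further: 0% = growth of vehicle-treated yeast cultures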; settings: S. cerevisiae wt2 strain growth inhibition, hits give high values
# How it was run: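 Genetically defined yeast strains from a DNA-repair/cell-cycle panel were used. Compound-exposed yeast growth was measured, and the inhibition was calculated relative to vehicle treatment.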
# [13] = NCI Yeast Anticancer Drug Screen. Data for the mlh1 strain (AID 171);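 further: 0% = growth of vehicle-treated control cultures of the same strain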; settings: S. cerevisiae mlh1 strain growth inhibition, hits give high values
# How it was run: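 Here the genetically defined yeast mutant is grown with each compound, and the extent to which its growth falls below that of vehicle-exposed cells is reported.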
# [14] = NCI Yeast Anticancer Drug Screen. Data for the sgs1 strain (AID 173);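 further: 0% = growth of vehicle-only control cultures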; settings: S. cerevisiae sgs1 mutant, hits give high values
# How it was run: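 Relative growth inhibition, referenced to vehicle, was determined in a yeast strain with a defined alteration affecting DNA damage repair or cell cycle control after compound exposure.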
# [15] = NCI Yeast Anticancer Drug Screen. Data for the mlh1 rad18 strain (AID 175); settings: S. cerevisiae mlh1 rad18 strain growth inhibition, hits give high values
# How it was run: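 In this whole-cell yeast screen, a strain with altered DNA damage repair is challenged with compound, and its growth is measured against matched vehicle-treated controls.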
# [16] = NCI Yeast Anticancer Drug Screen. Data for the rad18 strain (AID 177); settings: S. cerevisiae rad18 mutant growth inhibition, hits give high values
# How it was run: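 Screen uses a yeast strain with a defined lesion in DNA damage repair; compound effect is read as loss of growth compared to untreated vehicle cultures.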
# [17] = at 5.0 µM (retest, dose inferred, filed as 0.5)
# [18] = at 50.0 µM (retest, dose inferred, filed as 5.0)
structure (smiles),measurement,setting,value
CCOc1ccc2nc3ccccc3c(N)c2c1,growth inhibition,[1]; at 1.2 µM,13%
same,growth inhibition,[1]; at 3.7 µM,22%
same,growth inhibition,[1]; at 11.0 µM,60%
same,growth inhibition,[1]; at 33.0 µM,91% (active)
same,growth inhibition,[1]; at 100.0 µM,97% (active)
same,growth inhibition,[2]; at 1.2 µM,7%
same,growth inhibition,[2]; at 3.7 µM,13%
same,growth inhibition,[2]; at 11.0 µM,37%
same,growth inhibition,[2]; at 33.0 µM,83% (active)
same,growth inhibition,[2]; at 100.0 µM,94% (active)
same,growth inhibition,[3]; at 1.2 µM,2%
same,growth inhibition,[3]; at 3.7 µM,4%
same,growth inhibition,[3]; at 11.0 µM,21%
same,growth inhibition,[3]; at 33.0 µM,59%
same,growth inhibition,[3]; at 100.0 µM,90% (active)
same,growth inhibition,[4]; at 1.2 µM,0%
same,growth inhibition,[4]; at 3.7 µM,9%
same,growth inhibition,[4]; at 11.0 µM,35%
same,growth inhibition,[4]; at 33.0 µM,83% (active)
same,growth inhibition,[4]; at 100.0 µM,94% (active)
same,growth inhibition,[5]; at 1.2 µM,7%
same,growth inhibition,[5]; at 3.7 µM,21%
same,growth inhibition,[5]; [17],0%
same,growth inhibition,[5]; at 11.0 µM,50%
same,growth inhibition,[5]; at 33.0 µM,89% (active)
same,growth inhibition,[5]; [18],81% (active)
same,growth inhibition,[5]; at 50.0 µM,91.2% (active)
same,growth inhibition,[5]; at 100.0 µM,97% (active)
same,growth inhibition,[6]; at 1.2 µM,5%
same,growth inhibition,[6]; at 3.7 µM,4%
same,growth inhibition,[6]; [17],21%
same,growth inhibition,[6]; at 11.0 µM,19%
same,growth inhibition,[6]; at 33.0 µM,80% (active)
same,growth inhibition,[6]; [18],82% (active)
same,growth inhibition,[6]; at 50.0 µM,83.7% (active)
same,growth inhibition,[6]; at 100.0 µM,97% (active)
same,growth inhibition,[7]; at 1.2 µM,4%
same,growth inhibition,[7]; at 3.7 µM,23%
same,growth inhibition,[7]; at 11.0 µM,50%
same,growth inhibition,[7]; at 33.0 µM,87% (active)
same,growth inhibition,[7]; at 100.0 µM,92% (active)
same,growth inhibition,[8]; [17],32%
same,growth inhibition,[8]; [18],86% (active)
same,growth inhibition,[8]; at 50.0 µM,81.2% (active)
same,growth inhibition,[9]; at 1.2 µM,7%
same,growth inhibition,[9]; at 3.7 µM,16%
same,growth inhibition,[9]; at 11.0 µM,33%
same,growth inhibition,[9]; at 33.0 µM,68%
same,growth inhibition,[9]; at 100.0 µM,92% (active)
same,growth inhibition,[10]; [17],46%
same,growth inhibition,[10]; [18],84% (active)
same,growth inhibition,[10]; at 50.0 µM,86.2% (active)
same,growth inhibition,[11]; at 1.2 µM,-20%
same,growth inhibition,[11]; at 3.7 µM,-2%
same,growth inhibition,[11]; [17],14%
same,growth inhibition,[11]; at 11.0 µM,16%
same,growth inhibition,[11]; at 33.0 µM,78% (active)
same,growth inhibition,[11]; [18],84% (active)
same,growth inhibition,[11]; at 50.0 µM,87.1% (active)
same,growth inhibition,[11]; at 100.0 µM,90% (active)
same,growth inhibition,[12]; at 1.2 µM,7%
same,growth inhibition,[12]; at 3.7 µM,18%
same,growth inhibition,[12]; at 11.0 µM,49%
same,growth inhibition,[12]; at 33.0 µM,89% (active)
same,growth inhibition,[12]; at 100.0 µM,98% (active)
same,growth inhibition,[13]; at 1.2 µM,7%
same,growth inhibition,[13]; at 3.7 µM,8%
same,growth inhibition,[13]; at 11.0 µM,47%
same,growth inhibition,[13]; at 33.0 µM,90% (active)
same,growth inhibition,[13]; at 100.0 µM,98% (active)
same,growth inhibition,[14]; at 1.2 µM,10%
same,growth inhibition,[14]; at 3.7 µM,24%
same,growth inhibition,[14]; at 11.0 µM,51%
same,growth inhibition,[14]; at 33.0 µM,88% (active)
same,growth inhibition,[14]; at 100.0 µM,97% (active)
same,growth inhibition,[15]; [17],10%
same,growth inhibition,[15]; [18],82% (active)
same,growth inhibition,[15]; at 50.0 µM,89.5% (active)
same,growth inhibition,[16]; at 1.2 µM,4%
same,growth inhibition,[16]; at 3.7 µM,8%
same,growth inhibition,[16]; at 11.0 µM,30%
same,growth inhibition,[16]; at 33.0 µM,83% (active)
same,growth inhibition,[16]; at 100.0 µM,97% (active)
